According to PubChem BioAssay (Tox21):
Results filed as inconclusive are left out. The source made the active and inactive calls. Unless noted, calls come from the whole dose curve; as a rule, active = well fitted curve in the direction sought with a large enough effect in the repeat runs; inconclusive = weak or mixed curves; inactive = no such curve, though single readings can be large; an effect the other way counts as inactive or inconclusive.

How the values were obtained:
[1] = qHTS assay for small molecule agonists of the p53 signaling pathway (AID 651631; calls by dose curve; note: nearly all actives have a fitted effect of over 15% in size)
Outline: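 Agonist mode screen using a stably integrated beta-lactamase gene under p53 response elements in HCT-116 cells. Compound exposure lasts 16 h at 37 °C; fluorescence intensity is measured following 2 h FRET substrate loading.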

[2] = qHTS assay for small molecules that induce genotoxicity in human embryonic kidney cells expressing luciferase-tagged ATAD5 (AID 651632); note: nearly all actives have a fitted effect of over 15% in size
Outline: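 Quantitative HTS in HEK293T expressing luciferase-tagged ATAD5, whose levels rise upon DNA damage. Exposure ran 16 hr at 37C and 5% CO2, with luminescence read 30 min after Amplite addition at room temperature.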

[3] = qHTS assay for small molecule agonists of the p53 signaling pathway - cell viability (AID 651633; calls by dose curve;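 note: p53RE-bla HCT reporter cells with a stable beta-lactamase p53 reporter; series mostly up to about 83 µM; nearly all actives have a fitted effect of over 30% in size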)
Outline: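 Viability counter-read: CellTiter-Glo luminescence (30 min, room temperature) in the same p53RE-bla plates. These plates had been exposed to compounds for 16 h at 37 C.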

[4] = qHTS assay for small molecules that induce genotoxicity in human embryonic kidney cells expressing luciferase-tagged ATAD5 - cell viability (AID 651634; calls by dose curve; note: nearly all actives have a fitted effect of over 25% in size)
Outline: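 After 15.5 hr incubation with compound at 37C, 5% CO2, HEK293T ATAD5-luciferase cells received CellTiter-Fluor reagent; fluorescence intensity was quantified following 30 min at 37C.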

[5] = qHTS assay for small molecule disruptors of the mitochondrial membrane potential - cell viability (AID 720634; calls by dose curve;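 note: human HepG2 liver cancer cells; series mostly up to about 83 µM; nearly all actives have a fitted effect of over 20% in size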)
Outline: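 ATP-based luminescent viability readout (CellTiter-Glo, 30 min, room temperature) in HepG2 cells multiplexed with the m-MPI membrane potential dye; compound exposure lasted 1 hr at 37 C.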

[6] = qHTS assay to test for compound auto fluorescence at 590 nm (red) in HepG2 cells (AID 720674)
Outline: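 1 hr compound incubation on HepG2 cells, 37 C, 5% CO2; plate read ex 540 nm / em 590 nm; intensities reported as Rose Bengal sodium equivalents.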

[7] = qHTS assay to test for compound auto fluorescence at 535 nm (green) in HepG2 cells (AID 720675)
[8] = qHTS assay to test for compound auto fluorescence at 460 nm (blue) in HEK293 cells (AID 720678)
Outline: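 Measured: blue fluorescence (Ex 405/Em 460 nm) of compound-treated HEK293 cells, incubated overnight at 37C with 5% CO2 and scaled to triamterene equivalents.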

[9] = qHTS assay to test for compound auto fluorescence at 590 nm (red) in HEK293 cells (AID 720679)
Outline: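 Using HEK293 cells at 2,000 per well, the screen added 23 nL of each compound after cell attachment and incubated overnight (37C, 5% CO2). The plate reader then captured red-label fluorescence, Ex/Em 540/590nm.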

[10] = qHTS assay for small molecule disruptors of the mitochondrial membrane potential (AID 720635)
Outline: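 Mitochondrial membrane potential tracked with Mito-MPS dye, red aggregates (ex 540/em 590 nm) against green monomers (ex 490/em 535 nm). Compound treatment 1 hr at 37C, dye 30 min in HepG2.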

Measured: Potency

Nc1ccc(C(=O)O)cc1
not listed: [10]
inactive: all other assays above

O=S(=O)(O)c1ccc2cc(O)ccc2c1
not listed: [10]
inactive: all other assays above

c1ccc2[nH]ccc2c1
not listed: [2] | [10]
inactive: all other assays above

COc1ccc2[nH]cc(CCNC(C)=O)c2c1
not listed: [2] | [10]
inactive: all other assays above

CC(C)(Oc1ccc(C2CC2(Cl)Cl)cc1)C(=O)O (stereo not given)
not listed: [2] | [10]
inactive: all other assays above

CNC[C@H](O)c1cccc(O)c1
not listed: [2] | [10]
inactive: all other assays above

O=C(c1ccccc1)c1ccccc1
not listed: [2] | [4] | [10]
inactive: all other assays above

Cn1cc[nH]c1=S
not listed: [1] | [2] | [3]
inactive: all other assays above

O=NO
not listed: [1] | [2] | [10]
inactive: all other assays above

N=C(N)c1ccc(OCCCCCOc2ccc(C(=N)N)cc2)cc1
not listed: [1] | [2] | [10]
inactive: all other assays above

O=C1CN(/N=C/c2ccc([N+](=O)[O-])o2)C(=O)N1
not listed: [2] | [4] | [10]
inactive: all other assays above

Cc1ccc(S(=O)(=O)NC(=O)NN2CCCCCC2)cc1
not listed: [1] | [2]
inactive: all other assays above

O=C(O)CS
not listed: [1] | [2] | [10]
inactive: all other assays above

C/C=C/c1ccc(OC)cc1
not listed: [1] | [2] | [10]
inactive: all other assays above

O=C(O)c1cccnc1
inactive: [4] | [5] | [6] | [7] | [8] | [9]

C[C@]12C=CC(=O)C=C1CC[C@@H]1[C@@H]2[C@@H](O)C[C@@]2(C)[C@H]1CC[C@]2(O)C(=O)CO
not listed: [2] | [10]
inactive: all other assays above

Cc1ccc(C)c(OCCCC(C)(C)C(=O)O)c1
not listed: [1] | [3] | [10]
inactive: all other assays above

O=C1NC(=O)c2ccccc21
not listed: [1] | [2] | [10]
inactive: all other assays above

CCCC(CCC)C(=O)O
not listed: [1] | [2] | [3]
inactive: all other assays above

Cc1ccc(O)cc1
not listed: [2] | [10]
inactive: all other assays above

OC(Cn1cncn1)(Cn1cncn1)c1ccc(F)cc1F
not listed: [1] | [2]
inactive: all other assays above

C1N2CN3CN1CN(C2)C3
not listed: [2] | [10]
inactive: all other assays above

Cn1c(=O)c2[nH]cnc2n(C)c1=O
not listed: [2] | [4] | [10]
inactive: all other assays above

NS(=O)(=O)c1cc(C(=O)O)c(NCc2ccco2)cc1Cl
inactive: [4] | [5] | [6] | [7] | [8] | [9]

O=S(=O)(O)NC1CCCCC1
inactive: [4] | [5] | [6] | [7] | [8] | [9]

O=C(c1ccccc1)C(O)c1ccccc1 (stereo not given)
inactive: [3] | [4] | [6] | [7] | [8] | [9]

O=C(O)CCCCC(=O)O
inactive: [1] | [3] | [6] | [7] | [8] | [9]

O=C(O)CCC(=O)O
not listed: [1] | [2] | [10]
inactive: all other assays above

CCC1(c2ccccc2)C(=O)NCNC1=O
not listed: [2] | [4] | [10]
inactive: all other assays above

CCOc1ccc(NC(=O)CC(C)O)cc1 (stereo not given)
not listed: [2] | [10]
inactive: all other assays above

NC(N)=O
not listed: [1] | [2] | [10]
inactive: all other assays above

CC(=O)OCC(COC(C)=O)OC(C)=O
not listed: [1] | [10]
inactive: all other assays above

COc1c2occc2cc2ccc(=O)oc12
not listed: [2] | [4] | [10]
inactive: all other assays above

Cc1ccccc1C(OCCN(C)C)c1ccccc1 (stereo not given)
not listed: [1] | [2] | [10]
inactive: all other assays above

O=C(O)C(=O)O
not listed: [1] | [2]
inactive: all other assays above

Cc1cc(=O)[nH]c(=S)[nH]1
not listed: [2] | [10]
inactive: all other assays above

CC(C)[C@@H]1CC[C@@H](C)C[C@H]1O
not listed: [1] | [10]
inactive: all other assays above

O=C(C1CCCCC1)N1CC(=O)N2CCc3ccccc3C2C1 (stereo not given)
inactive: [4] | [5] | [6] | [7] | [8] | [9]

Cc1cn([C@H]2C[C@H](N=[N+]=[N-])[C@@H](CO)O2)c(=O)[nH]c1=O
not listed: [2] | [4] | [10]
inactive: all other assays above
